Screens from PubChem.
KLK7 zymogen act = proKLK7 (human) activation, primary screen; P49862; purified proKLK7, EDANS-DABCYL substrate fluorescence; 100% is mature enzyme control, 0% vehicle; activation, % at 7 µM; 370,000 tested, 0.9% active; AID 652039;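 active means activation above the mean of all tested compounds plus 3 SD, computed per campaign excluding outliers beyond control limits, cut at about 13% in these data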
Target sequence (P49862 whole entry, looked up): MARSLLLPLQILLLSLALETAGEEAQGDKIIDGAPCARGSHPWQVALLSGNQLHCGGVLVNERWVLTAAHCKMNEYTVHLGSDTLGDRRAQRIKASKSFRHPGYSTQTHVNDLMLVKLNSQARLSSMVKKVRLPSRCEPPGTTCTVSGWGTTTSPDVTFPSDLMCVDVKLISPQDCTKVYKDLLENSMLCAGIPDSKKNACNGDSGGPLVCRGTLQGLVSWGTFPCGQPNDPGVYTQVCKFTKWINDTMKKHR
ADAM17 inh = ADAM17 inhibition, QFRET primary screen | P78536 | recombinant ADAM17, EDANS/DABCYL FRET peptide cleavage | inhibition, % at 6.95 µM | 370,000 tested, 0.83% active | AID 720648;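 active means inhibition above the mean of compounds lying between control limits plus 3 SD, set per campaign, cut at about 8.5% in these data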;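 further: 0% = DMSO-only wells as the low control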
ADAM10 inh = inhibits human ADAM10; inhibition, % at 7 µM; recombinant ADAM10, EDANS/DABCYL FRET peptide cleavage, 3 h; 370,000 tested, 0.62% active;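 active means inhibition above a per-campaign cutoff equal to the mean of compounds falling between control-based bounds plus 3 SD, cut at about 20% in these data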;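 further: 0% = DMSO wells while the 100% control is not disclosed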
FGF22 binding = binders of recombinant human FGF22 by thermal shift. Q9HCT0. SYPRO orange fluorescence; percent of sucrose octasulfate shift, DMSO zero. activity (Tm shift, normalised), % at 9.99 µM. 340,000 tested, 1.5% active. AID 651658;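 active means mean Tm shift, scaled 0 neutral to 100 positive control, at about 1.3% or above, every replicate too, limit read from the data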
Target sequence (Q9HCT0 whole entry, looked up): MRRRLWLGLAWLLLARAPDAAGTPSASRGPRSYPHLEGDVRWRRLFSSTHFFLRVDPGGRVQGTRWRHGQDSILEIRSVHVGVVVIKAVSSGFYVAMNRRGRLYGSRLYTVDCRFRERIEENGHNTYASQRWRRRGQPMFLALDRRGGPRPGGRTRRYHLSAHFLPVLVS
rRNA inh HTS = selective bacterial rRNA inhibition in E. coli; E. coli WT GFP vs humanized-ribosome RFP mutants, fluorescence, 24 h; stronger effect = lower value; DMSO median 0, no signal -100; GFP signal change (wild-type ribosome), % (test concentration not listed); 350,000 tested, 1.6% active; AID 720706;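 active means significant combined selectivity score with lowered wild-type GFP, culture density cut under 30%, mutant RFP and density less affected; inactive means any of these conditions unmet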
An asterisk follows results filed as active; i = inactive; x = not tested or not shown. Sampled rows, rich in hits. Any-hit rate of the full collection: about 3.8%.

SMILES | KLK7 zymogen act | ADAM17 inh | ADAM10 inh | FGF22 binding | rRNA inh HTS
C/C(=N/NC(=O)CNC(=O)c1cccnc1)c1ccc(Cl)cc1 | 0 | -6 | -1 | 0 | 6
Cc1cc(C)c2c(=N)c3ccccc3n(CCCCCCCCn3c4ccccc4c(=N)c4c(C)cc(C)nc43)c2n1 | 37* | -141 | i | 0 | -59
CN(C)C(=O)C[C@H]1CC[C@H]2[C@@H](COc3ccc(NC(=O)Nc4cccc(Cl)c4)cc3C(=O)N2C)O1 | x | x | x | 0 | -2
N#Cc1ccc(-c2ccc3c(c2)[C@H]2[C@H](CCN2C(=O)c2ccc(F)cc2)[C@H](CO)N3)cc1 | x | x | x | 0 | -8
Cc1cc(NC(=O)c2ccc(N3C(=O)C4C5C=CC(C5)C4C3=O)cc2)no1 (centres undefined) | 0 | -4 | -4 | 44* | 8
O=C(C[C@@H]1C[C@H]2c3cc(NC(=O)Nc4ccccc4F)ccc3O[C@H]2[C@@H](CO)O1)NCc1ccc(Oc2ccccc2)cc1 | x | x | x | x | -4
O=C(C[C@H]1C[C@@H]2c3cc(NC(=O)NC4CCCC4)ccc3O[C@@H]2[C@@H](CO)O1)NCc1ccc(Oc2ccccc2)cc1 | x | x | x | 0 | -10
C=C(C)CN(CC)C(=O)CC1C(=O)NCCN1Cc1c(F)cccc1Cl (centres undefined) | 0 | 1 | -1 | 43* | 1
CC(C)n1c(C(=O)OCC(=O)NCc2ccc3c(c2)OCO3)cc2sccc21 | 0 | 1 | 7 | 0 | -25*
N#Cc1ccc(C(=O)N2CCC3CC2c2cc(-c4ccc(F)cc4)ccc23)cc1 (centres undefined) | 0 | 0 | -2 | -1 | -26*
Cc1cc(C(=O)N/N=C/c2ccc[nH]2)no1 | 0 | 0 | -9 | x | x
O=C(NCC1CCCO1)C(c1ccc(F)cc1)N(Cc1ccc2c(c1)OCO2)C(=O)c1ccc(CN2CCOCC2)o1 (centres undefined) | 0 | 0 | 1 | 43* | 5
C[C@@H]1CN([C@@H](C)CO)S(=O)(=O)c2ccc(/C=C/c3ccccc3)cc2O[C@H]1CN(C)C(=O)Nc1ccc(F)cc1 | x | x | x | 1.6* | -1
C/C(=N/NC(=O)c1ccncc1)C1=C(O)CC(C)(C)CC1=O | 0 | -1 | -4 | 44* | 15
Cc1cccc(NC(=O)CSc2n[nH]c(-c3ccncc3)n2)c1 | 0 | -4 | 2 | x | 4
Cc1cc(C)nc(NS(=O)(=O)c2ccc(NC(=O)c3ccc4c(c3)OCCO4)cc2)n1 | 0 | -2 | -6 | 43* | 12
COc1cccc(NC(=O)[C@H](C)NC(=O)N2CCn3c2nc2ccccc23)c1 | 0 | -5 | 2 | 0 | -1
CCN(C(=O)COC(=O)c1c(C)c(-c2ccccc2)nc2ccccc12)C1CCS(=O)(=O)C1 (centres undefined) | 0 | -4 | -4 | 0 | -18
CCOC(=O)c1ccoc1CN1CCN(S(=O)(=O)c2ccc(C)c(C)c2)CC1 | 0 | 0 | 5 | 0 | -20*
COC(=O)[C@]12CCCCC=C1N(Cc1ccccc1)C(=O)[C@H](CC(=O)N1CCCCC1)C2 | 0 | -2 | -7 | 0 | -26*
CC(=O)/C(=N/Nc1ccccc1[N+](=O)[O-])N1CCCc2ccccc21 | 0 | 4 | 10 | 0 | -28*
COc1ccc2nc(-c3ccccc3)cc(C(=O)OCC(=O)N3CCCCC3)c2c1 | -82 | -483 | i | 0 | x
CC1CCN(C(=O)CN(c2ccc3c(c2)OCO3)S(C)(=O)=O)CC1 | 1 | -2 | 8 | 0 | 5
Nc1ccc(N=Nc2ccc(N)cc2)cc1 | 0 | -2 | -3 | 0 | -25*
CC(C)C(NS(=O)(=O)c1cccc2nsnc12)C(=O)NC1CCCCC1 (centres undefined) | 0 | -2 | -3 | 0 | 4
SMILES | KLK7 zymogen act | ADAM17 inh | ADAM10 inh | FGF22 binding | rRNA inh HTS
CCOC(=O)/C(=C/c1ccc(OC(=O)c2ccncc2)cc1)C(C)=O | 0 | 1 | -4 | 44* | 14
COc1ccccc1-c1nc(SCC(=O)Nc2ccccc2F)n[nH]1 | 0 | -4 | -2 | 0 | -27*
OCCN(CC#CCn1c2ccccc2c2ccccc21)CCO | 0 | -5 | -6 | 0 | -29*
O=C(N[C@H]1CC[C@@H](CCNS(=O)(=O)c2ccc(F)cc2)O[C@H]1CO)C1CCOCC1 | x | x | x | 0 | 4
COc1cccc2c(SCC(=O)N/N=C/c3ccc(O)cc3O)cc(C)nc12 | -1 | -8 | -5 | 3.0* | 1
C[C@@H](NC(=O)C[C@@H]1C[C@@H]2c3cc(NC(=O)CN(C)C)ccc3O[C@@H]2[C@H](CO)O1)c1ccccc1 | x | x | x | 0 | 1
COc1ccc(C(=O)NC(=S)NCc2cccnc2)cc1Cl | 0 | -4 | 5 | 0 | -21*
COc1ccc(NC(=O)Nc2ccc3c(c2)C(=O)N([C@H](C)CO)C[C@@H](C)[C@H](CN(C)C(=O)NC2CCCCC2)OCCCC[C@H](C)O3)cc1 | x | x | x | 15* | 0
C=CCc1ccc(OCCCCN2CC(C)CC(C)C2)c(OC)c1 (centres undefined) | 0 | -3 | -6 | 0 | -22*
C[C@@H]1CN([C@@H](C)CO)C(=O)c2cccc(NC(=O)c3ccncc3)c2O[C@@H]1CN(C)Cc1ccc(C(=O)Nc2ccccc2N)cc1 | x | x | x | 0 | 4
CCC(=O)NC(=S)Nc1ccc(N2CCOCC2)cc1 | 1 | 1 | -3 | 0 | 8
CNC(=O)C[C@@H]1CC[C@H]2[C@@H](COc3ccc(NC(=O)c4ccc(C(F)(F)F)cc4)cc3C(=O)N2C)O1 | x | x | x | 0 | 3
C/C(=C\C(=O)c1ncc(C(F)(F)F)cc1Cl)N(C)C | -1 | -4 | -3 | 1 | x
S=c1[nH]nc2nnc3ccccc3n12 | 1 | -1 | -11 | 0 | -32*
N#Cc1cccnc1Nc1ccc(Cl)cc1 | 0 | -1 | 5 | 43* | -2
CC(=O)Nc1ccc(C(=O)Nc2nc(-c3cccnc3)cs2)cc1 | -1 | -5 | -11 | 43* | 3
CN1C[C@@H]2[C@H](c3ccccc31)[C@H](CO)N2C(=O)c1ccccn1 | x | x | x | 0 | 1
CN1C(=O)/C(=C/c2cccc(Cl)c2)Sc2ccc(C(=O)N3CCCC3)cc21 | -3 | -2 | 1 | -1 | -35*
Nc1ccc2ccccc2c1N=Nc1ccccc1 | 0 | 4 | 13 | 0 | -31*
CCc1ccc(Nc2cnn(C34CC5CC(CC(CC(=O)O)(C5)C3)C4)c(=O)c2Cl)cc1 | 0 | -3 | -3 | 0 | -27*
Nc1nc2ncc(CNc3ccc(C(=O)N[C@@H](CCC(=O)O)C(=O)O)cc3)nc2c(=O)[nH]1 | -6 | -155 | i | 0 | x
COc1ccc(OC)c(NC(=O)COC(=O)c2ccc(S(=O)(=O)N3CCCCC3)cc2)c1 | 0 | 1 | 3 | 45* | 6
